The structures appear in SMILES notation.

For experiment [1], the target named is Serine/threonine-protein kinase WNK2 (Homo sapiens) (UniProt Q9Y3S1). Conditions: at 10 µM; call rule not given here.
Experiment [2] has as its target Serine/threonine-protein kinase WNK3 (Homo sapiens) (UniProt Q9BYP7). The conditions noted are these: at 1 µM.
Experiment [3] has the same target. Conditions: at 10 µM.
Experiment [4] has as its target Tyrosine-protein kinase Yes (Homo sapiens) (UniProt P07947). Conditions: at 1 µM.
Experiment [5] has the same target. The conditions noted are these: at 10 µM.
Experiment [6] addresses T1, Tyrosine-protein kinase ZAP-70 (Homo sapiens) (UniProt P43403).
T1 sequence (whole entry): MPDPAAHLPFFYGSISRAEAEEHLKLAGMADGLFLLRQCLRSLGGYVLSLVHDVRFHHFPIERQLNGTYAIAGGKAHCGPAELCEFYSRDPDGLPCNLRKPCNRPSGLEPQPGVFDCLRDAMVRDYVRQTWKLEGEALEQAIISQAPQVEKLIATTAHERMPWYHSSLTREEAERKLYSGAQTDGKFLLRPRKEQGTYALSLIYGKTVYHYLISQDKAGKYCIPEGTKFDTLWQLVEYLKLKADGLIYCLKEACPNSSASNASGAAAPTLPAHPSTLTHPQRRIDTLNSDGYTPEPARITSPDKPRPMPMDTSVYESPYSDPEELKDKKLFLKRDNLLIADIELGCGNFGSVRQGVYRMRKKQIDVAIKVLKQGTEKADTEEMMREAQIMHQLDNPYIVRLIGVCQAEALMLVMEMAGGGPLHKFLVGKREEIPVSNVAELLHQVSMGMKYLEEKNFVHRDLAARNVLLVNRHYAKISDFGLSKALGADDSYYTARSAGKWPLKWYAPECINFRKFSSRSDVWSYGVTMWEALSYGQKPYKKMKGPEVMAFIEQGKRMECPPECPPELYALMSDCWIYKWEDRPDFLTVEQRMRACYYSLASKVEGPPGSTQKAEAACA
Conditions: at 1 µM.

Experiment [7] deals with Death-associated protein kinase 3 (Homo sapiens) (UniProt O43293). The conditions noted are these: at 1 µM.
Sequence of Death-associated protein kinase 3 (Homo sapiens) (O43293 whole entry, looked up): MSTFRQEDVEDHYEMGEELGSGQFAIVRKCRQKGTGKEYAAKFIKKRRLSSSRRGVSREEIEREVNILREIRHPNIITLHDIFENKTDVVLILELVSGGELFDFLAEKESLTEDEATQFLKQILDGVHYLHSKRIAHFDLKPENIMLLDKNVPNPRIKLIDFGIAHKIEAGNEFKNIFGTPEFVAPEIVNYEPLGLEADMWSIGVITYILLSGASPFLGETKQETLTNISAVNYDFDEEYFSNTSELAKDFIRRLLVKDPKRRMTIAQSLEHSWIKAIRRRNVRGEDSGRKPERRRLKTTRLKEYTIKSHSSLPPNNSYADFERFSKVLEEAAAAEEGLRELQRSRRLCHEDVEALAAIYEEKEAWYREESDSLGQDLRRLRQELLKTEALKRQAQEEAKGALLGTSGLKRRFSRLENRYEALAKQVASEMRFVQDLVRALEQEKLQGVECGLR
Experiment [8] shares this target. Conditions: at 10 µM.
Experiment [9] addresses RAF proto-oncogene serine/threonine-protein kinase (Homo sapiens) (UniProt P04049). The conditions noted are these: at 1 µM.
Experiment [10] has the same target. Conditions: at 10 µM.

Sequence of Serine/threonine-protein kinase WNK3 (Homo sapiens) (Q9BYP7 whole entry): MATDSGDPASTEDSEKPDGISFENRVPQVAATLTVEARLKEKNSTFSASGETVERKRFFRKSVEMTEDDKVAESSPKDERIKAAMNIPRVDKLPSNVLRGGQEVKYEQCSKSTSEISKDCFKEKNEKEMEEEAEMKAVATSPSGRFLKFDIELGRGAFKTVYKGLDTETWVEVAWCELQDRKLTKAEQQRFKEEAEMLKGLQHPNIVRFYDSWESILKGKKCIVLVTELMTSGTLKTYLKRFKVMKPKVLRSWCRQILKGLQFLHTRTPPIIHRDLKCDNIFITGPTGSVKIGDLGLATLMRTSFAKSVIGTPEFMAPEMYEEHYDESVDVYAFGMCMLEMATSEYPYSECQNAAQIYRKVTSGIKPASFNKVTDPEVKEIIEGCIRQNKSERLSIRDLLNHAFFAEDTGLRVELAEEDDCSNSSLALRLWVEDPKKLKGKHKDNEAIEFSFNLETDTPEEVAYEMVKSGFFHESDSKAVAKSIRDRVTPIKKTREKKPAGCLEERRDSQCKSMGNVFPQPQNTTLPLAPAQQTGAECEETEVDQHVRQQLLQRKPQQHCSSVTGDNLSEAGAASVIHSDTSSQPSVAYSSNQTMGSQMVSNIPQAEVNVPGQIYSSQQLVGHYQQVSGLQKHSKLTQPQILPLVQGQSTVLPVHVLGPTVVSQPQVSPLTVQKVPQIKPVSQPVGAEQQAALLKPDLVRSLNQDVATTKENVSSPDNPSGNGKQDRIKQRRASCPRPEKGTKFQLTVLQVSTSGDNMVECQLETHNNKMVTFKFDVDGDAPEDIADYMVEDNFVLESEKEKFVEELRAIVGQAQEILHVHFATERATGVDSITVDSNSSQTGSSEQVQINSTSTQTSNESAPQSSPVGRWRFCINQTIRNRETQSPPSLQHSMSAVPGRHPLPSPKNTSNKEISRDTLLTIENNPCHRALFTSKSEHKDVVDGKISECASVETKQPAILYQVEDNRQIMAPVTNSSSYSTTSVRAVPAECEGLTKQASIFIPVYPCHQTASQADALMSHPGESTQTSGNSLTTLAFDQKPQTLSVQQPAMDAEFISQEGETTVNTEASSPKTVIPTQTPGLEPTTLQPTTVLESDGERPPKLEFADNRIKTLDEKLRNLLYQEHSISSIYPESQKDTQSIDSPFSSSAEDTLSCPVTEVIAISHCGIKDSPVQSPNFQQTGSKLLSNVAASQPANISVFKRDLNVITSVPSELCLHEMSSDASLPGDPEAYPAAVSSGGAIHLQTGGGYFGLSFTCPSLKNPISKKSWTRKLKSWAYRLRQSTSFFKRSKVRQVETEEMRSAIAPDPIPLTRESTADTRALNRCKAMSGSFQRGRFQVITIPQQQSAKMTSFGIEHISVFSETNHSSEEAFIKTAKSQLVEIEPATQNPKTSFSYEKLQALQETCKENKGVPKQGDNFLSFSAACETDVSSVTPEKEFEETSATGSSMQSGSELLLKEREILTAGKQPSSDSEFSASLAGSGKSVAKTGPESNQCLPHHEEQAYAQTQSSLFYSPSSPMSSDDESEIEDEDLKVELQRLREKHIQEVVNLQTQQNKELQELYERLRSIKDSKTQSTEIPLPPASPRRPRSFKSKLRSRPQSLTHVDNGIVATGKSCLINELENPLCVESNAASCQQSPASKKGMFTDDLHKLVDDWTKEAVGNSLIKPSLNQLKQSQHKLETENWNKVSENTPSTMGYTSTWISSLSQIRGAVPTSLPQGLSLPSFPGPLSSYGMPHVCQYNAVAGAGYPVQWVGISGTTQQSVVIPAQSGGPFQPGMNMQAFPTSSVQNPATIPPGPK
Sequence of Serine/threonine-protein kinase WNK2 (Homo sapiens) (Q9Y3S1 whole entry): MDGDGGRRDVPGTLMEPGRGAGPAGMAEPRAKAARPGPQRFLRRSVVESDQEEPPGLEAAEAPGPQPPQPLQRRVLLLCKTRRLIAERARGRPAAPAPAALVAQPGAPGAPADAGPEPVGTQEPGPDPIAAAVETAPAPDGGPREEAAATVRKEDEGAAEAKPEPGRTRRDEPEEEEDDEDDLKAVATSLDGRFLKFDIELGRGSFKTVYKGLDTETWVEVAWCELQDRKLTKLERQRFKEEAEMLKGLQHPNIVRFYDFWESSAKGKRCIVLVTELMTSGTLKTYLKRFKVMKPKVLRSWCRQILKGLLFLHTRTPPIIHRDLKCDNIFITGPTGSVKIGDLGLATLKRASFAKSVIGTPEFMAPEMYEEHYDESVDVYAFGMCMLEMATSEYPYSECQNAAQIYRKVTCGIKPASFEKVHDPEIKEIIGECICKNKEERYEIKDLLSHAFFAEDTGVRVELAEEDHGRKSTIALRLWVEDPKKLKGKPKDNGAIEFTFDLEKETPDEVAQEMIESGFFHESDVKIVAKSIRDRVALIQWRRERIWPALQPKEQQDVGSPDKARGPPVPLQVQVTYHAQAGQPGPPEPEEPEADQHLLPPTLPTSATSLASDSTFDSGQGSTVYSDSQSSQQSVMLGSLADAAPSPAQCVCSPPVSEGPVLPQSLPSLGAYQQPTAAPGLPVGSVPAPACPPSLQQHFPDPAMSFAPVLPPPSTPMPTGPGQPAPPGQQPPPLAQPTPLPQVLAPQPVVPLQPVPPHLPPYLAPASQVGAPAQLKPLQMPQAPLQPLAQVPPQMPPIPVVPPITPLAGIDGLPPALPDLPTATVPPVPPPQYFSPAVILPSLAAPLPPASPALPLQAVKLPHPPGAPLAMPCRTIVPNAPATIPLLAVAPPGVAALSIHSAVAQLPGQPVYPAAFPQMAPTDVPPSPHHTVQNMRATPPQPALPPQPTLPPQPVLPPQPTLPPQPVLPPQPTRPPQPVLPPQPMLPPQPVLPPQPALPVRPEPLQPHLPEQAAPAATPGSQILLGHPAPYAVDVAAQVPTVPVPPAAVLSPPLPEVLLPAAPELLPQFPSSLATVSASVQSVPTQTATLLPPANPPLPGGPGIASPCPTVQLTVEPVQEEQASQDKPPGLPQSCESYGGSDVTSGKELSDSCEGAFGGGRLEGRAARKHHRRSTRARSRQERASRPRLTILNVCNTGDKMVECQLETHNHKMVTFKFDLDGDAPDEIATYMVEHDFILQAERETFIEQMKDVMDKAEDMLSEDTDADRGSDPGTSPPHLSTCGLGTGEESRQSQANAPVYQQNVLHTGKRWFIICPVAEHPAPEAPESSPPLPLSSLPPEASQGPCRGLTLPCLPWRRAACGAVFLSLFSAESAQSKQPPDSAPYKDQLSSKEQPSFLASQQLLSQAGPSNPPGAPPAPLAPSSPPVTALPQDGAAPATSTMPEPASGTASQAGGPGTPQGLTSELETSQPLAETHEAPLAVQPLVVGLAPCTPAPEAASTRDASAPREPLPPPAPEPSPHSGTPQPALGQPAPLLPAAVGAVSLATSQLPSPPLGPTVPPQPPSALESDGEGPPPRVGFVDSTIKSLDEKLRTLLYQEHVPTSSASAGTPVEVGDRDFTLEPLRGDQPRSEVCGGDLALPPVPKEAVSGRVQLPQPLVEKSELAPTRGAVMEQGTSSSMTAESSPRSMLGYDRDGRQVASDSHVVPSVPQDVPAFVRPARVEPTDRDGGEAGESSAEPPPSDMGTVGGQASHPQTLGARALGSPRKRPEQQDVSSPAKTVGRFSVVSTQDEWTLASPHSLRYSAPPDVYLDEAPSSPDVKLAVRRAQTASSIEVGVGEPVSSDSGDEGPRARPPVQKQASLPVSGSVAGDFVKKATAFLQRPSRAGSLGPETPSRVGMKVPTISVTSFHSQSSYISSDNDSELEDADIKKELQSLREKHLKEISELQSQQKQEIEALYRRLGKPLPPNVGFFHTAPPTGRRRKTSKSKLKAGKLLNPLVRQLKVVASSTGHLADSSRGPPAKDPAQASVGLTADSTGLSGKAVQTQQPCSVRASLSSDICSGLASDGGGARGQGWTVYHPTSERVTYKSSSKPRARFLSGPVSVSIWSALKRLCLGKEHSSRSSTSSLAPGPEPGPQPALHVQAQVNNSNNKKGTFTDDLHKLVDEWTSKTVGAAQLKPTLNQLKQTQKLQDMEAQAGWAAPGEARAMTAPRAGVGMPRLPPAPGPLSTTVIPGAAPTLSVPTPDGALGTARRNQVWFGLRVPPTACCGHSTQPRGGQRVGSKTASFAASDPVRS
Sequence of Tyrosine-protein kinase Yes (Homo sapiens) (P07947 2-543 limits assumed): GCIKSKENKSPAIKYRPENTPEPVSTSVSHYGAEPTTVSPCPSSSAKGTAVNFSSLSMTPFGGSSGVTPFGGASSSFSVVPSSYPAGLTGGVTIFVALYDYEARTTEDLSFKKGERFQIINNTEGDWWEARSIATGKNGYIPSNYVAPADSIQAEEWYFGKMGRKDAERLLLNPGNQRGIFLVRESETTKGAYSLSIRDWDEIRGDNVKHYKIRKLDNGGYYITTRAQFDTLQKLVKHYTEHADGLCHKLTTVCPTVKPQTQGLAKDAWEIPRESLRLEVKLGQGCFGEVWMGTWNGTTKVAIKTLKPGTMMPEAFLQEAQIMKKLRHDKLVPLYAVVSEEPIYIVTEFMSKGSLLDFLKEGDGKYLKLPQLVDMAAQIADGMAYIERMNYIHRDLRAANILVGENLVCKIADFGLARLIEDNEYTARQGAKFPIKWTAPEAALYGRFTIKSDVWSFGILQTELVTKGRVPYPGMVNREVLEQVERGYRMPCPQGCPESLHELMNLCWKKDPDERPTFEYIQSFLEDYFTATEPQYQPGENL

For the molecule `O=C1NC(=O)/C(=C/c2ccc3c(c2)OC(F)(F)O3)S1`, the residual activity (as a rule, the signal under treatment as a percentage of the control signal) in experiment [1] is 85%; in [2], 104% (inactive); in experiment [3] it was 98%; in [4], 117%; in experiment [5] it was 116%; in experiment [6], 116%. Moreover, the residual activity in experiment [7] came out at 102%; in experiment [8] it was 98%; in experiment [9], 92%; in experiment [10], 101%.

In the case of `CC#CC(=O)Nc1cc2c(Nc3ccc(F)c(Cl)c3)ncnc2cn1`, the residual activity in experiment [1] is 84%; in [2], 102% (inactive); in experiment [3] it was 79%; in experiment [4], 101%; in experiment [5] it was 90%; in [6], 103%. Moreover, the residual activity in experiment [7] is 90%; in experiment [8], 100%; in [9], 82%; in experiment [10] it was 92%.

Consider `Nc1cccc(-c2cc3c(Oc4cccc(O)c4)ncnc3[nH]2)c1`, for which the residual activity in experiment [1] was 40%; in [2] it was 93% (inactive); in [3], 49%; in [4], 1%; in experiment [5] it was -1%; in [7], 92%. The results for the residual activity in experiment [9] and in experiment [10] were 36% and 10%, respectively.

On to `Cc1cncc2cccc(S(=O)(=O)N3CCCN(C(=O)CN)C[C@H]3C)c12`, for which the residual activity in experiment [3] worked out at 92%; in [5], 49%; in [9], 79%; in experiment [10], 95%.

`Cn1cc(/C=C2\C(=O)Nc3ccc(S(N)(=O)=O)cc32)c2ccccc21`: the residual activity in [1] was 85%; in experiment [2] it was 97% (inactive); in experiment [3], 75%; in [4] it was 8%; in experiment [5], 2%; in experiment [6], 107%. For the same molecule, the residual activity in experiment [7] is 106%; in experiment [8] it was 90%; in experiment [9], 91%; in [10], 100%.

In the case of `N#CCCc1ccc2c(c1)-c1[nH]c3ccc([N+](=O)[O-])cc3c1CC(=O)N2`, the residual activity in experiment [4] was determined as 9%; in experiment [5], 0%.

Take `CN(C)CCCn1cc(C2=C(c3c[nH]c4ccccc34)C(=O)NC2=O)c2ccccc21`: the residual activity in experiment [1] is 86%; in [2] it was 121% (inactive); in [4], 105%; in [5], 33%; in experiment [6] it was 133%; in [7] it was 62%. The residual activity in experiment [8] turned out to be 35%; in experiment [9], 113%; in experiment [10] it was 110%.

Regarding `Cc1cc2ncc(-c3ccccc3)nc2cc1C`, the residual activity in [1] is 93%; in experiment [2], 96% (inactive); in experiment [3] it was 92%; in [4], 109%; in [5], 106%; in [6], 96%. Further, the residual activity turned out to be 100% in experiment [8], 97% in experiment [9] and 83% in [10].

With `COc1cc2ncnc(N3CCN(C(=O)Nc4ccc(Oc5ccccc5)cc4)CC3)c2cc1OC`, the residual activity in experiment [1] is 48%; in experiment [2], 80% (inactive); in experiment [3], 58%; in experiment [4], 103%; in experiment [5], 105%; in experiment [6], 102%. Moreover, the residual activity worked out at 105% in experiment [7], 144% in experiment [8], 78% in [9] and 93% in [10].

With `COc1ccc(S(=O)(=O)N(CCO)c2ccccc2CN(C)C/C=C/c2ccc(Cl)cc2)cc1`, the residual activity in experiment [1] was 88%; in experiment [2], 100% (inactive); in experiment [3], 88%; in [4], 119%; in [5], 79%; in experiment [6], 105%. For the same molecule, the residual activity was found to be 96% in experiment [7], 96% in experiment [8], 78% in [9] and 73% in [10].

As to `O=[N+]([O-])c1ccc(-c2nc(-c3ccc(F)cc3)c(-c3ccncc3)[nH]2)cc1`, the residual activity in experiment [1] was 95%; in [2] it was 92% (inactive); in experiment [3], 98%; in [4], 103%; in experiment [5] it was 102%; in experiment [6], 122%. Further, the residual activity was determined as 92% in experiment [7], 102% in experiment [8], 20% in experiment [9] and 13% in [10].

For `NC(=O)c1ccc2[nH]c(-c3ccc(Oc4ccc(Cl)cc4)cc3)nc2c1`, the residual activity was 78% in experiment [1]; 93% (inactive) in experiment [2]; 86% in experiment [3]; 112% in experiment [4]; 105% in experiment [5]; 95% in [6]. For the same molecule, the residual activity in experiment [7] amounted to 92%; in [8], 106%; in experiment [9], 75%; in experiment [10], 74%.

With `O=C1NC(=O)c2c1c1c3ccccc3[nH]c1c1[nH]c3cc(Br)ccc3c21`, the residual activity in experiment [1] was 85%; in experiment [2] it was 85% (inactive); in experiment [3] it was 82%; in experiment [4] it was 95%; in [5], 88%; in [6] it was 95%. Further, the residual activity in experiment [7] stood at 102%; in [8], 91%; in experiment [9], 82%; in experiment [10], 82%.

As to `COc1cc2ncc(-c3ccccc3)nc2cc1OC`, the residual activity in experiment [1] was 94%; in experiment [2], 126% (inactive); in experiment [3], 95%; in experiment [7] it was 96%; in [8] it was 100%; in [9], 99%. In addition, in experiment [10], the residual activity stood at 86%.

On to `Cn1cnc2cc3c(Nc4cccc(Br)c4)ncnc3cc21`, for which the residual activity in experiment [1] was 85%; in [2] it was 93% (inactive); in experiment [3] it was 90%; in experiment [4], 31%; in experiment [5] it was 14%; in experiment [6], 87%. Besides, the residual activity in experiment [7] is 89%; in [8], 101%; in [9], 85%; in experiment [10] it was 90%.

`c1ccc2c(-c3ccncc3)c[nH]c2c1`: the residual activity in experiment [1] was 75%; in experiment [2], 98% (inactive); in experiment [3], 96%; in experiment [5] it was 97%; in [7] it was 110%; in [8], 107%. Moreover, the residual activity in [9] stood at 73%; in [10], 81%.

Take `COc1cc2ncnc(Nc3ccc(NC(=O)c4ccccc4)cc3)c2cc1OC`: the residual activity was 25% in [1]; 59% (inactive) in experiment [2]; 23% in experiment [3]; 96% in experiment [4]; 30% in experiment [5]; 97% in [7]. The residual activity in experiment [8] was determined as 84%; in experiment [9], 86%; in [10], 93%.

As to `O=C1Nc2ccc(Br)cc2/C1=C\c1cc2c([nH]1)CCCC2`, the residual activity in experiment [1] was 84%; in [2] it was 118% (inactive); in [3], 105%; in experiment [4], 79%; in [5], 63%; in [6] it was 112%. Further, the residual activity in experiment [9] came out at 99%; in experiment [10] it was 102%.

In the case of `Cc1ccc(NC2=CC(=O)c3sc(C)nc3C2=O)cc1`, the residual activity in experiment [1] was 90%; in experiment [2], 80% (inactive); in experiment [3], 95%; in [4] it was 118%; in [5], 105%; in experiment [6], 113%. Also, the residual activity amounted to 95% in [7], 82% in experiment [8], 84% in experiment [9] and 87% in experiment [10].
